# Screening results as filed in PubChem.
# PAFAH2 FP inh – inhibitors of human PAFAH2. Q99487. recombinant PAFAH2, FP-rhodamine activity probe, fluorescence polarization. inhibition, % at 3.39 µM. actives 0.99% (n = 340,000);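 active = inhibition above the mean over all tested compounds plus 3 SD, cut at about 30% in these data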;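 also: inhibitors block probe labeling of enzyme so polarization drops; 0% = enzyme with DMSO and 100% = wells lacking PAFAH2 protein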
# pPAFAH inh – inhibitors of human plasma PAF acetylhydrolase (pPAFAH); AID 463082; recombinant pPAFAH, FP-rhodamine probe fluorescence polarization; Q13093; inhibition, % at 3.39 µM; actives 1.5% (n = 330,000);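 active = inhibition above the mean inhibition across the screen plus 3 SD, cut at about 25% in these data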;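 also: inhibitors block binding of the rhodamine activity-based probe so polarization drops; 0% = enzyme with DMSO and 100% = wells lacking pPAFAH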
# PAFAH1B2 FP inh – PAFAH1B2 (human) inhibition | P68402 | recombinant PAFAH1B2, FP-rhodamine activity probe, fluorescence polarization | inhibition, % at 3.39 µM | actives 1.2% (n = 340,000);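 active = inhibition above the mean of all tested compounds plus 3 SD, cut at about 24% in these data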;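 also: 0% = enzyme with DMSO and 100% = wells lacking PAFAH1B2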
# Target sequence (P68402 whole entry, looked up): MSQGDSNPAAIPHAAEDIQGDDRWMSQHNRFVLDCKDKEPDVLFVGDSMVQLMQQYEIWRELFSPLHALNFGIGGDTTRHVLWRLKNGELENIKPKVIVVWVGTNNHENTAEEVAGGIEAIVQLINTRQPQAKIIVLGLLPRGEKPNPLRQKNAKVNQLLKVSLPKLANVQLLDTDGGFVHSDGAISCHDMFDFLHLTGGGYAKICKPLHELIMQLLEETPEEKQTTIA
# Pemphigus Ab inh – inhibitors of pemphigus antibody binding to human desmoglein-3; binding (percent of control), % at 10 µM; actives 0.48% (n = 310,000); DSG3-coupled beads, scFv-anti-DSG3-GFP binding, flow cytometry; active compounds read low;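 active = binding more than 3 SD below its plate's average and above zero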;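 also: hits lower antibody fragment binding to DSG3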
# PAFAH1B3 inh – inhibitors of human PAFAH1B3; recombinant PAFAH1B3, FP-rhodamine probe, fluorescence polarization; Q15102; inhibition, % at 3.39 µM; actives 0.28% (n = 340,000);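 active = inhibition above the screen-wide average of all tested compounds plus 3 SD, cut at about 25% in these data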;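 also: 0% = enzyme with DMSO only and 100% = wells lacking PAFAH1B3 protein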
# PfM18AAP inh – blocks P. falciparum M18 aspartyl aminopeptidase | recombinant PfM18AAP, H-Glu-NHMec fluorogenic cleavage | inhibition, % at 7.35 µM | actives 1.2% (n = 290,000);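 active = inhibition above the campaign mean inhibition over all tested compounds plus 3 SD, cut at about 28% in these data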;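 also: 0% = plate median of test compound wells and 100% = 2 mM ZnCl2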
# PAFAH2 confirm – confirmation of human PAFAH2 inhibitors; shares compounds with PAFAH2 FP inh; recombinant PAFAH2, FP-rhodamine activity probe, fluorescence polarization; inhibition, % at 3.39 µM; actives 65% (n = 2,300); AID 493030;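 active = mean inhibition over three repeats above a set limit taken from the earlier primary screen, cut at about 30% in these data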;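 also: inhibitor blocks binding of rhodamine activity probe so polarization falls; 0% = enzyme with DMSO and 100% = wells lacking PAFAH2 protein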
# * = called active by the depositor; · = not tested or not shown. Rows were chosen to be rich in hits. Some 3.8% of all compounds tested hit in one or more screens of this group.
SMILES,PAFAH2 FP inh,pPAFAH inh,PAFAH1B2 FP inh,Pemphigus Ab inh,PAFAH1B3 inh,PfM18AAP inh,PAFAH2 confirm
O=C(O)COc1ccc(NC(=O)c2ccc3c(c2)C(=O)N(CC2CCCO2)C3=O)cc1 (configuration not stated),·,·,·,98,·,·,·
C[C@@H]1CN([C@@H](C)CO)C(=O)CCCn2nncc2CO[C@H]1CN(C)Cc1cccc(C(F)(F)F)c1,·,·,·,101,·,·,·
C=CCNc1nc(C(=O)OCC(=O)Nc2cccc(SC)c2)cs1,62*,·,4,104,9,·,51*
CC(=O)N1C[C@H]2CON(C)[C@H]2C[C@H]1c1cccc(-c2cc(Cl)cc(Cl)c2)c1,·,·,·,102,·,·,·
O=C(COC(=O)CC1CC2CCC1C2)Nc1ccc(Cl)c(S(=O)(=O)N2CCOCC2)c1 (configuration not stated),69*,9,5,106,-3,·,59*
COc1ccc(C(=O)OCC(=O)c2ccccc2)cc1S(=O)(=O)N1CCOCC1,52*,-1,1,83,2,1,40*
CN(C)S(=O)(=O)c1ccc(C(=O)N2CCN(S(=O)(=O)c3ccc4c(c3)OCCO4)CC2)cc1,45*,·,-1,76,0,·,41*
O=C(COC(=O)c1c[nH]c2ccccc12)Nc1ccc([N+](=O)[O-])cc1,73*,4,-1,107,8,·,73*
C=CCN1C(=O)C(Cc2ccc(F)cc2)S/C1=N/N=C/c1cccs1 (configuration not stated),-8,2,3,103,-4,1,·
COCCCN(Cc1cc(OC)c(OC)c(OC)c1)C(=S)Nc1cccc(Cl)c1,·,·,·,108,·,·,·
O=C(COC(=O)c1ccco1)NCc1ccccc1Cl,58*,-5,3,110,1,-2,38*
CCC(NC(=O)c1cc(COc2cncc(Cl)c2)on1)c1ccc(C)cc1 (configuration not stated),-3,5,28*,108,1,3,·
COc1ccc(CC(=O)OCC(=O)NC2CCCCCC2)cc1OC,28,·,4,102,5,·,·
CC(C)Oc1ccc(C(=O)OCC(=O)NC(=O)NC2CCCC2)cc1,41*,8,1,·,2,·,34*
O=C(CSc1ncccn1)NC1CCCC1,·,·,·,103,·,·,·
CCCCCCCCSC1=CC(=O)C(OC)=C(OC)C1=O,·,·,·,99,·,·,·
Oc1ccccc1/C=N/NC(=S)NC1CC2C=CC1C2 (configuration not stated),57*,20,9,·,12,4,30
Cc1cccc(C(=O)N/N=C/c2coc3ccccc3c2=O)c1,6,4,2,·,9,1,·
CCCC(=O)N(Cc1cc2cc(OC)ccc2[nH]c1=O)c1ccccc1OC,·,·,·,97,·,·,·
COc1ccc2oc(C(=O)OCC(=O)NC3(C#N)CCCC3)c(C)c2c1,53*,8,-3,106,2,·,38*
CC1CC1C(=O)OCC(=O)Nc1cc(S(=O)(=O)N2CCCCC2)ccc1Cl (configuration not stated),72*,8,7,100,7,·,60*
CC1(C)CC(Cc2cccc(C(F)(F)F)c2)N(C(=O)OC(C)(C)C)C1 (configuration not stated),·,·,·,101,·,·,·
O=C(COC(=O)/C=C/c1ccc(Cl)cc1)NC1CCCCCC1,79*,6,5,100,6,·,71*
CC(=O)N1CCOc2ccc(S(=O)(=O)Nc3cccc(C)c3)cc21,3,18,2,105,4,1,·
COCCN(CC1CCCN(C2Cc3ccccc3C2)C1)C(=O)CSC (configuration not stated),37*,-2,2,129,1,4,23
